Test results taken from PubChem BioAssay (Tox21).
Records with an inconclusive call do not appear. Activity calls are given as the source filed them. Unless noted, calls follow the shape of the dose curve; as a rule, active = well fitted curve in the direction sought with a large enough effect in the repeat runs; inconclusive = weak or mixed curves; inactive = no such curve, though single readings can be large; an effect the other way counts as inactive or inconclusive.

Key:
[1] = qHTS assay to identify small molecule antagonists of the sonic hedgehog signaling (Shh) pathway (AID 1259369; calls by dose curve; also: nearly all actives have a fitted effect of over 45% in size; also: potency is read from the fitted curve at half-maximal effect)
How it was run: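 Antagonist mode: compound added to 3T3 Gli1-Luc cells followed by conditioned-medium stimulation, 24 h at 37 C, 5% CO2. Inhibition taken as loss of Gli1-driven luciferase luminescence.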

[2] = qHTS assay to identify small molecule agonists of the androgen receptor (AR) signaling pathway in the presence of an antagonist - cell viability counter screen (AID 1259379); also: nearly all actives have a fitted effect of over 25% in size; also: potency is read from the fitted curve at half-maximal effect
How it was run: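 Cytotoxicity counter-screen run in the same wells as the nilutamide-challenged (3.0 µM final) AR agonist assay in MDA-kb2 cells. Compounds tested at 15 concentrations for 16 h, 37 °C without CO2; CellTiter-Fluor fluorescence read.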

[3] = qHTS assay to identify small molecule agonists of the estrogen receptor beta (ER-beta) signaling pathway - cell viability counter screen (AID 1259380); also: nearly all actives have a fitted effect of over 30% in size; also: potency is read from the fitted curve at half-maximal effect
How it was run: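 Cell viability counter screen: CellTiter-Glo luminescence (30 min, room temperature) measured in the same wells as the beta-lactamase readout, after 16 hr compound exposure at 37C of ER-beta-bla HEK293T cells in 2% charcoal-stripped FBS medium.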

[4] = target: Estrogen receptor (Homo sapiens) (UniProt P03372); assay: qHTS assay to identify small molecule agonists of the estrogen receptor alpha (ER-alpha) signaling pathway in the presence of an antagonist (AID 1259383; calls by dose curve; also: top concentration of the series differs between compounds; nearly all actives have a fitted effect of over 15% in size)
How it was run: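 Agonist-mode confirmation run in the presence of 10.0nM (final) ICI-182,780 antagonist. The reporter was ERE-driven luciferase in VM7Luc4E2 cells, grown in charcoal-stripped serum. Cells were exposed to 15-concentration compound series for 22hr, then ONE-Glo luminescence was read.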

[5] = qHTS assay to identify small molecule agonists or antagonists of the thyroid stimulating hormone receptor (TSHR) signaling pathway - wild type cell line counter screen (AID 1259384; calls by dose curve)
How it was run: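 Wild-type Hek293 cells, 800/well, 18 h at 37C, then compound with Ro20-1724 for 30 min RT. cAMP by HTRF (cAMP-d2/anti-cAMP cryptate), 1 h RT, fluorescence read. 15 concentrations, triplicates.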

[6] = target: Thyrotropin receptor (Homo sapiens) (UniProt P16473); assay: qHTS assay to identify small molecule antagonists of the thyroid stimulating hormone receptor (TSHR) signaling pathway (AID 1259385; calls by dose curve; also: nearly all actives have a fitted effect of over 20% in size; also: potency is read from the fitted curve at half-maximal effect)
How it was run: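 TSHR-HEK293 cells (800/well) plated 18 h, then compounds with Ro20-1724 and TSH at 1.5 ng/mL final, 30 min at room temperature. cAMP quantified by HTRF (cAMP-d2/anti-cAMP-cryptate, 1 h); 15 concentrations in triplicate.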

[7] = qHTS assay to identify small molecule agonists of the TGF-beta/Smad signaling pathway - cell viability counter screen (AID 1346829); also: top concentration of the series differs between compounds; nearly all actives have a fitted effect of over 45% in size
How it was run: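 Same-well cytotoxicity: CellTiter-Glo added after the 2 hr room-temperature beta-lactamase substrate step, luminescence measured 30 min later; cells had 5 hr of compound at 37 C.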

[8] = qHTS assay to identify small molecule agonists of the TGF-beta/Smad signaling pathway (AID 1346859; active = well fitted activation curve with a large enough effect in the signal ratio in the repeat runs, not every such curve was filed as active; the % refers to the signal ratio; also: series mostly up to about 77 µM)
How it was run: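 Beta-lactamase reporter activity downstream of Smad binding elements was measured in stably transfected HEK 293T cells; compounds were incubated for 5 hr, substrate for 2 hr at room temperature.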

[9] = target: Thyrotropin-releasing hormone receptor (Homo sapiens) (UniProt P34981); assay: qHTS assay to identify small molecule antagonists of the thyrotropin-releasing hormone receptor (TRHR) signaling pathway (AID 1346877; active = well fitted inhibition curve with a large enough effect in the repeat runs, not every such curve was filed as active; also: series mostly up to about 51 µM)
How it was run: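 Antagonist mode: after a 5 min room-temperature compound exposure, cells were stimulated with 1 nM (final) TRH. Dye-loaded TRHR-HEK293 cells were used, and calcium-dependent fluorescence was followed for 3 min, with 15-point titrations run in triplicate.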

[10] = target: Thyrotropin-releasing hormone receptor (Homo sapiens) (UniProt P34981); assay: qHTS assay to identify small molecule agonists of the thyrotropin-releasing hormone receptor (TRHR) signaling pathway (AID 1346891; calls by dose curve;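 also: HEK293 cells expressing TRHR with calcium dye readout; series mostly up to about 58 µM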)
How it was run: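 Overnight-plated (18 h, 37 °C, 5% CO2) TRHR-Hek293 cells; 2 h calcium dye at 37 °C; compound in DMSO; 3-min kinetic fluorescence read.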

[11] = qHTS assay to identify small molecule antagonists of the estrogen receptor beta (ER-beta) signaling pathway - cell viability counter screen (AID 1259382); also: nearly all actives have a fitted effect of over 55% in size; also: potency is read from the fitted curve at half-maximal effect
How it was run: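 Cytotoxicity was measured in the same wells by CellTiter-Glo luminescence after 30 min at room temperature. Cells were ER-beta-bla HEK293T in charcoal-stripped serum, given compound together with 1 nM E2 and incubated 16 h at 37C.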

[12] = target: Progesterone receptor (Homo sapiens) (UniProt P06401); assay: qHTS assay to identify small molecule agonists of the progesterone receptor (PR) signaling pathway (AID 1346784; calls by dose curve; also: nearly all actives have a fitted effect of over 30% in size)
How it was run: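 Seed PR-UAS-bla HEK 293T cells (2% charcoal-stripped FBS), incubate 6 hr at 37C; add compounds in DMSO, 16 hr at 37C; add LiveBLAzer B/G substrate, 2 hr RT; read fluorescence intensity.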

[13] = target: Progesterone receptor (Homo sapiens) (UniProt P06401); assay: qHTS assay to identify small molecule antagonists of the progesterone receptor (PR) signaling pathway (AID 1346795; active = well fitted inhibition curve with a large enough effect in the signal ratio in the repeat runs, not every such curve was filed as active; the % refers to the signal ratio; also: potency is read from the fitted curve at half-maximal effect)
How it was run: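 Screening used a GripTite HEK293T line with PR-responsive UAS-beta-lactamase. Cells were challenged with compound in the presence of 1 nM R5020 final for 16 hr at 37C; B/G FRET substrate, 2 hr room temperature, fluorescence.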

[14] = qHTS assay to identify small molecule antagonists of the progesterone receptor (PR) signaling pathway - cell viability counter screen (AID 1346798); also: nearly all actives have a fitted effect of over 50% in size; also: potency is read from the fitted curve at half-maximal effect
How it was run: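 Measures cytotoxicity in parallel with the PR antagonist reporter read: HEK293T PR-UAS-bla cells get compound and R5020 for 16 hr, and remaining viable cells are quantified by CellTiter-Glo luminescence.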

[15] = qHTS assay to identify small molecule agonists of the progesterone receptor (PR) signaling pathway - cell viability counter screen (AID 1346799; calls by dose curve; also: nearly all actives have a fitted effect of over 45% in size; also: potency is read from the fitted curve at half-maximal effect)
How it was run: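 Using the same plates as the PR reporter screen, HEK293T PR-UAS-bla cells received compounds for 16 hr at 37C and were then lysed with CellTiter-Glo; luminescence was read 30 min later at room temperature.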

[16] = qHTS assay to identify small molecule antagonists of the TGF-beta/Smad signaling pathway - cell viability counter screen (AID 1346824); also: nearly all actives have a fitted effect of over 50% in size
How it was run: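 SBE-bla HEK 293T cells, incubated overnight, then compound plus 0.25 ng/mL TGF-beta1 (stock added) for 5 hr at 37 C. Viability was read in the same wells by CellTiter-Glo luminescence after 30 min at room temperature.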

[17] = target: Estrogen receptor beta (Homo sapiens) (UniProt Q92731); assay: qHTS assay to identify small molecule agonists of the estrogen receptor beta (ER-beta) signaling pathway (AID 1259377; active = well fitted activation curve with a large enough effect in the signal ratio in the repeat runs, not every such curve was filed as active; the % refers to the signal ratio)
How it was run: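 Screening used GripTite ER-beta-UAS-bla cells held in 2% charcoal-stripped FBS medium. After overnight (16 hr) compound incubation at 37C, beta-lactamase activity was detected with a FRET substrate by fluorescence.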

[18] = target: Estrogen receptor beta (Homo sapiens) (UniProt Q92731); assay: qHTS assay to identify small molecule antagonists of the estrogen receptor beta (ER-beta) signaling pathway (AID 1259378; active = well fitted inhibition curve with a large enough effect in the signal ratio in the repeat runs, not every such curve was filed as active; the % refers to the signal ratio; also: potency is read from the fitted curve at half-maximal effect)
How it was run: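 ER-beta-UAS-bla HEK293T cells in 2% charcoal-stripped FBS medium treated with compound plus 1nM final 17-beta-estradiol for 16 hr at 37C. Beta-lactamase reporter read by FRET substrate fluorescence after 2 hours at room temperature.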

[19] = qHTS assay to identify small molecule agonists of the estrogen receptor alpha (ER-alpha) signaling pathway in the presence of an antagonist - cell viability counter screen (AID 1259386); also: nearly all actives have a fitted effect of over 30% in size; also: potency is read from the fitted curve at half-maximal effect
How it was run: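 Compounds tested at 15 concentrations for 22 h at 37C alongside 10.0nM (final) ICI-182,780 antagonist, in VM7Luc4E2 cells grown in phenol red-free, charcoal-stripped medium. Viability read by CellTiter-Fluor fluorescence after 1 h reagent incubation.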

[20] = target: Androgen receptor (Homo sapiens) (UniProt P10275); assay: qHTS assay to identify small molecule agonists of the androgen receptor (AR) signaling pathway in the presence of an antagonist (AID 1259381; calls by dose curve; also: nearly all actives have a fitted effect of over 15% in size)
How it was run: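 Agonist-mode confirmation run against 3.0 uM final nilutamide: compounds titrated at 15 concentrations onto MDA-kb2 MMTV-luciferase reporter cells. Luminescence measured with ONE-Glo following 16 hr incubation, 37C, 0% CO2.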

Measured: Potency

Sequence of Androgen receptor (Homo sapiens) (P10275 whole entry, looked up): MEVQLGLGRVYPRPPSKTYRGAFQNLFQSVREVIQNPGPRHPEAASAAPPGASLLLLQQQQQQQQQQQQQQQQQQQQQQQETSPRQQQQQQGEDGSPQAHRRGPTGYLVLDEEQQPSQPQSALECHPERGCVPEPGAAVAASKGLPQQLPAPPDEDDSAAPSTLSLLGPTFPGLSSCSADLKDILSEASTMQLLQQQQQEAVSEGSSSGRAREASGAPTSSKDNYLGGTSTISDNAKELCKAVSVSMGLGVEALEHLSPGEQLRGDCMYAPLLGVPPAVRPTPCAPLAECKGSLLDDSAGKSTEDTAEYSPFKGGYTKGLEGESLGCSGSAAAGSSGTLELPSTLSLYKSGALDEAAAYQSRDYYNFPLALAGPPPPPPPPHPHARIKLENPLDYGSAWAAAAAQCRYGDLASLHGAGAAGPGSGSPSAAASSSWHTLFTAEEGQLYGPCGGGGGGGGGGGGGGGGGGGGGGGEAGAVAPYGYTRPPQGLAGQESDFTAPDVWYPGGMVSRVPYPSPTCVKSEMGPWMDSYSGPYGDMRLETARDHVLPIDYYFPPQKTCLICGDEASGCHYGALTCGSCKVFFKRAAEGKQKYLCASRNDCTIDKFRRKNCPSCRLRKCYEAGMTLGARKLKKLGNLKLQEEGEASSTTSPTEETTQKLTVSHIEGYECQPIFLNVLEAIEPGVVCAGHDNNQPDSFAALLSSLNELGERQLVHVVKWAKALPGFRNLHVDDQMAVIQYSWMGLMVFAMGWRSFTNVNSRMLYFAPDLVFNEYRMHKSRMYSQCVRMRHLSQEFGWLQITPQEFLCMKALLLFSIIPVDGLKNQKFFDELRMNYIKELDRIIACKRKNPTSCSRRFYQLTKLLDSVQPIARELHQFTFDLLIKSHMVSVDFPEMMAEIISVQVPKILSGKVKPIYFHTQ
Sequence of Thyrotropin receptor (Homo sapiens) (P16473 whole entry, looked up): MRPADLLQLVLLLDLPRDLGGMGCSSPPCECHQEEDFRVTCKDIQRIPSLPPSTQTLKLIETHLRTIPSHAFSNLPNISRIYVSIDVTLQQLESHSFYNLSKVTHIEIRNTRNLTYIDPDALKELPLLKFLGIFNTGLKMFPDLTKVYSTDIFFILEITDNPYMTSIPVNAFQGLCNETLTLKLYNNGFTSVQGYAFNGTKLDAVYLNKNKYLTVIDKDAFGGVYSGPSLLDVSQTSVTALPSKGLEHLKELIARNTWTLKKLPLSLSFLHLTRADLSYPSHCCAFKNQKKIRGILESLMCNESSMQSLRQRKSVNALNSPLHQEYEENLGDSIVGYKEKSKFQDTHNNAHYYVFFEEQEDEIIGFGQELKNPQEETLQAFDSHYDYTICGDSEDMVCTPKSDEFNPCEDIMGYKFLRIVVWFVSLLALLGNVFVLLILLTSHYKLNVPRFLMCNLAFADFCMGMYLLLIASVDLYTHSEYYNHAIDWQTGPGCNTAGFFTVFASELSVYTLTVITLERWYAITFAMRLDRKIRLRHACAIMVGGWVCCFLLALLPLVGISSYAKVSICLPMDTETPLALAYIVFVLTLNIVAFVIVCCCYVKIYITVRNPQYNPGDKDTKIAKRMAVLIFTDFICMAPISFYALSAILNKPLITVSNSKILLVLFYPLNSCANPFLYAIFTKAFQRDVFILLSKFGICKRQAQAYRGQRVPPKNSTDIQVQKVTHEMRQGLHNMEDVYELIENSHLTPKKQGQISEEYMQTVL
Sequence of Estrogen receptor (Homo sapiens) (P03372 whole entry, looked up): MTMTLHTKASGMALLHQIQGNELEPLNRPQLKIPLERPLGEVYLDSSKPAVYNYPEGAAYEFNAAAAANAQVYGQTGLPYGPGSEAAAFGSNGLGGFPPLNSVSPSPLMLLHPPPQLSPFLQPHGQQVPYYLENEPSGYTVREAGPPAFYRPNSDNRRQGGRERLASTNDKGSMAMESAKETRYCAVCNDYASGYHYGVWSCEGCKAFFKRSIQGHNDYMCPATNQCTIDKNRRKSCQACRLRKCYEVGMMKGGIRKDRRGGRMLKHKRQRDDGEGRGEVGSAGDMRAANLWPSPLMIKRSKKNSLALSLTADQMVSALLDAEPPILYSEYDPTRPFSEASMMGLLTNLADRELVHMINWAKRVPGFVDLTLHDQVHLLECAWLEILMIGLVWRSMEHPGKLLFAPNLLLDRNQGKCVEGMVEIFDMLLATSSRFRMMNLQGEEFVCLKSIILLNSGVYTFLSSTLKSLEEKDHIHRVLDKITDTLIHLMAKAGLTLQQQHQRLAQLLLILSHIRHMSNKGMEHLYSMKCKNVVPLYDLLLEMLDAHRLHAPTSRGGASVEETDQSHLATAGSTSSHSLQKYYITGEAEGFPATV
Sequence of Thyrotropin-releasing hormone receptor (Homo sapiens) (P34981 whole entry, looked up): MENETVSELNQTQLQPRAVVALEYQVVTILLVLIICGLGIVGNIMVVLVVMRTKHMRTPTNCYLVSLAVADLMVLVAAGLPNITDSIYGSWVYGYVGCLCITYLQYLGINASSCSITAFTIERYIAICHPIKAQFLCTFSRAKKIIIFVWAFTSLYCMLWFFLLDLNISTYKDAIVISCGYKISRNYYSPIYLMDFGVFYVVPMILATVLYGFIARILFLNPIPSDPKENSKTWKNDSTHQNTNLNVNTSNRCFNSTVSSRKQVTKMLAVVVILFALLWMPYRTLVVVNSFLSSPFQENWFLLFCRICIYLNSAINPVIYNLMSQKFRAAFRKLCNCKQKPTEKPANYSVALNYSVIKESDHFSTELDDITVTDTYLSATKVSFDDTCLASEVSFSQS
Sequence of Estrogen receptor beta (Homo sapiens) (Q92731 whole entry, looked up): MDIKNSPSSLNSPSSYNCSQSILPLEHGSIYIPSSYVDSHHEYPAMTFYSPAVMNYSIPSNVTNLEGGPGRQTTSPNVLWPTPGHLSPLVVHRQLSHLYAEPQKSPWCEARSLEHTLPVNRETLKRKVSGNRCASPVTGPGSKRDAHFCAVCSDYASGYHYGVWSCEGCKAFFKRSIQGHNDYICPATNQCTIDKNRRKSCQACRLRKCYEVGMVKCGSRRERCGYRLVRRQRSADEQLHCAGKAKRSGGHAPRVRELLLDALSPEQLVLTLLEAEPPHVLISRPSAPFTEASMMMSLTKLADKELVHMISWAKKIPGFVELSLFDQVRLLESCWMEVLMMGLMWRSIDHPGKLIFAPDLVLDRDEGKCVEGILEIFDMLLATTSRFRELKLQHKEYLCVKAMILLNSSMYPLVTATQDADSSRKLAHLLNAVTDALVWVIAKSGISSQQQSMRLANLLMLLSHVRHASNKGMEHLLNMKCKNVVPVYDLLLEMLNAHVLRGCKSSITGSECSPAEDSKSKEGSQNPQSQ
Sequence of Progesterone receptor (Homo sapiens) (P06401 whole entry, looked up): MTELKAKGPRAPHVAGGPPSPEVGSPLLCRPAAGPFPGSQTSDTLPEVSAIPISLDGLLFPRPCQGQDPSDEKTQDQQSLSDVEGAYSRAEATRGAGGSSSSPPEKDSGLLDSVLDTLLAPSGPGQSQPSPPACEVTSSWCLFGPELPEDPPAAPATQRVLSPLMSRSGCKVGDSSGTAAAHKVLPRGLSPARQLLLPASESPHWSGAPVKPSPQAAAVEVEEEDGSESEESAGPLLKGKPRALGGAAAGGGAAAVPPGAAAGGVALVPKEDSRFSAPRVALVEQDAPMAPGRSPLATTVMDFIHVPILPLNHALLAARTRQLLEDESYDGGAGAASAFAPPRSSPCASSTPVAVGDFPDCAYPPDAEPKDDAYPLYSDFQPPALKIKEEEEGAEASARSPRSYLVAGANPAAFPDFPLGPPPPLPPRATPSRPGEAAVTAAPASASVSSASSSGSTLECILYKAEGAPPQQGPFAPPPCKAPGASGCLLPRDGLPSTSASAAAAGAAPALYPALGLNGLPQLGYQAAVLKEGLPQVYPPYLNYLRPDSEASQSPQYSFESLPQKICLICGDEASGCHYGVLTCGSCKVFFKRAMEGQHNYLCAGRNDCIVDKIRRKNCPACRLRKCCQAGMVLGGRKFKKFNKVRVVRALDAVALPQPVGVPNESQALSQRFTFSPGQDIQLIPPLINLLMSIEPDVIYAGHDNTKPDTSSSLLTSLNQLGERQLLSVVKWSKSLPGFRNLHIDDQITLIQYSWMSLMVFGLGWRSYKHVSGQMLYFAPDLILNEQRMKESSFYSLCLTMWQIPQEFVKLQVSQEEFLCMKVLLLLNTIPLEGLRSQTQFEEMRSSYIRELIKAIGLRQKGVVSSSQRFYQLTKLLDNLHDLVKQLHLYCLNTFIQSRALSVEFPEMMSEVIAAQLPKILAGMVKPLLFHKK

C=CC(=O)OCCOCCOC(=O)C=C
active: [1] 4.88 µM | [2] 61.4 µM | [3] 24.4 µM
inactive: [4] | [5] | [6] | [7] | [8] | [9] | [10]

CC1=CC=C(C(C)C)CC1
inactive: [1] | [2] | [3] | [11] | [4] | [12] | [13] | [14] | [15] | [16] | [7] | [8]

c1ccc(CNCCNCc2ccccc2)cc1
active: [18] 10.6 µM
inactive: [17] | [2] | [3] | [11] | [4] | [5] | [6] | [19] | [12] | [14] | [15] | [16] | [7] | [8] | [9] | [10]

Clc1ccc2c(c1)CCc1cccnc1C2=C1CCNCC1
inactive: [4] | [5] | [16] | [7] | [8]
active: [1] 1.68 µM | [3] 33.5 µM | [11] 18.8 µM | [6] 26.6 µM | [14] 21.1 µM

CN(C)CCCN1c2ccccc2Sc2ccccc21
inactive: [19] | [12] | [16] | [7] | [9] | [10]
active: [1] 11.9 µM | [3] 21.1 µM | [11] 26.6 µM

CC(C)(C)OCC1CO1 (centres undefined)
inactive: [17] | [18] | [2] | [3] | [11] | [5] | [19] | [12] | [14] | [15] | [7] | [8] | [9] | [10]

CCc1cc(C2=C(C(=O)O)N(c3ccccc3C(F)(F)F)S(=O)(=O)c3ccccc32)cc2c1OCO2
inactive: [1] | [12] | [16] | [7] | [8] | [9] | [10]
active: [3] 15.2 µM

CCCCCCOC(=O)NC(=N)c1ccc(NCc2nc3cc(C(=O)N(CCC(=O)OCC)c4ccccn4)ccc3n2C)cc1
active: [1] 1.19 µM | [3] 11.9 µM | [11] 11.9 µM | [6] 29.8 µM | [19] 26.6 µM | [14] 21.1 µM | [15] 18.8 µM
inactive: [4] | [5] | [12] | [9] | [10]

C/C=C/C=C/CO
inactive: [17] | [18] | [2] | [3] | [11] | [5] | [6] | [12] | [14] | [15] | [7]

CCCCNc1ccc(C(=O)OCCOCCOCCOCCOCCOCCOCCOCCOCCOC)cc1
inactive: [17] | [18] | [2] | [11] | [4] | [5] | [6] | [12] | [13] | [16] | [7] | [8] | [9] | [10]

CCC(Cl)CCC(Cl)C(Cl)CC(Cl)C(Cl)C(Cl)CCl (centres undefined)
inactive: [17] | [18] | [2] | [3] | [11] | [5] | [6] | [19] | [12] | [13] | [14] | [15] | [16] | [7] | [8] | [9] | [10]

CCOc1ccc(N)c([N+](=O)[O-])c1
inactive: [1] | [3] | [11] | [4] | [5] | [6] | [12] | [14] | [15] | [16] | [7] | [8] | [9] | [10]

C[C@@H]1C[C@H]2O[C@@]3(O[C@@H]2C(C)(C)O)[C@H](O)[C@@]2(C)[C@@H]4CC[C@H]5C(C)(C)[C@@H](O[C@@H]6OC[C@@H](O)[C@H](O)[C@H]6O)CC[C@@]56C[C@@]46CC[C@]2(C)[C@@H]13
inactive: [17] | [18] | [2] | [20] | [11] | [4] | [5] | [6] | [19] | [12] | [14] | [16] | [7] | [9] | [10]

Cc1ccc(N=Nc2c(O)c(C(=O)O)cc3ccccc23)c(S(=O)(=O)O)c1
active: [2] 23.6 µM
inactive: [17] | [18] | [3] | [11] | [5] | [6] | [12] | [13] | [14] | [15] | [16] | [7] | [8] | [9] | [10]

C=C1C(=C/C=C2\CCC[C@]3(C)[C@@H]([C@H](C)/C=C/[C@@H](O)C4CC4)CC[C@@H]23)C[C@@H](O)C[C@@H]1O
active: [1] 0.0007 µM | [3] 26.6 µM | [13] 11.9 µM
inactive: [20] | [4] | [5] | [6] | [12] | [16] | [7] | [8]

Cc1cccc(C)c1OCC(=O)N[C@@H](Cc1ccccc1)[C@@H](O)C[C@H](Cc1ccccc1)NC(=O)[C@H](C(C)C)N1CCCNC1=O
active: [1] 29.8 µM | [3] 23.7 µM | [11] 23.7 µM | [19] 29.8 µM | [14] 29.8 µM
inactive: [20] | [4] | [5] | [6] | [16]

Clc1ccc(Cn2c(CN3CCCC3)nc3ccccc32)cc1
active: [18] 11.9 µM | [14] 6.68 µM | [15] 7.5 µM
inactive: [17] | [2] | [5] | [19] | [7] | [9] | [10]

O=C(Nc1ccc(S(=O)(=O)N2CCOCC2)cc1)c1cc(Cl)ccc1NS(=O)(=O)c1ccc(Cl)s1
active: [1] 26.6 µM
inactive: [2] | [4] | [5] | [6] | [19] | [12] | [14] | [15] | [16] | [7] | [8] | [9] | [10]
